This is a sample that favours compounds with a hit; in the whole collection about 0.86% have one here.
TAR Tat displ = TAR RNA-Tat peptide displacers, HIV-1, primary screen, biochemical, FRET, FAM/TAMRA-labeled Tat; HIV-1 TAR RNA, Tat peptide displacement FRET; hits give high values; z-score (no concentration beside the values); hit rate 0.6% among 100,000; AID 1259389, 2018; active means z-score of 3 or more in at least 2 runs
CDC25B CDK2 inh = primary biochemical HTRF screen for blockers of M-phase inducer phosphatase 2 binding to CDK2/cyclin A; P30305+P24941; HTRF CDC25B-CDK2/CyclinA binding, anti-His/anti-Flag; hits give high values; z-score (no concentration beside the values); hit rate 0.72% among 94,000; AID 1259370, 2018; in the data active means z-score above about 3.2
A number is an active result; . = inactive; / = not tested or not shown.

SMILES	TAR Tat displ	CDC25B CDK2 inh
CN1CCN(c2cc(N3CCCCC3)c3c4c(onc24)-c2ccccc2C3=O)CC1	.	5.56
N#Cc1c(N)nc2c(c1N)C(C(C#N)C#N)c1cc(Br)ccc1O2 (stereo not drawn)	/	7
CCNc1cc(N2CCN(C)CC2)c2noc3c2c1C(=O)c1ccccc1-3	.	.
Cc1cc(-n2nnc3ccccc32)nc(C)n1	14.3	.
COC(=O)C1=C(C(=O)OC)SC(=C2C(=S)C(C)(C)Nc3cc(C)c(C)cc32)S1	.	.
Cc1ccc(/C=c2/sc3n(c2=O)C(N)=C(C#N)C(c2ccc(C)o2)C=3C#N)o1 (stereo not drawn)	/	6.59
Cn1c(=O)n(Cc2ccccc2)c(=O)c2c1nc1n2CCN1c1ccc(F)cc1	.	/
C[Si](C)(C)OC(=O)/C=C\C(=O)O[Si](C)(C)C	/	6.1
O=c1c(NCCc2c[nH]c3ccccc23)nccn1-c1cccc(F)c1	.	/
Cc1ccc(NC(=O)Nc2cccnc2)cc1Cl	/	.
Cc1ccc2[nH]c(=O)c(-c3noc(-c4ccco4)n3)cc2c1	28	10
CCOc1ccc(-c2nc3ncccn3c2NCc2ccc(F)cc2)cc1	.	/
N=C1C(c2nc3ccccc3c(=O)[nH]2)=C(O)CN1c1ccc(O)cc1	.	.
C[C@@H]1O[C@@H](O[C@H]2[C@H](Oc3cc(O)c4c(c3)O[C@H](c3ccc(O)cc3)CC4=O)O[C@H](CO)[C@@H](O)[C@@H]2O)[C@H](O)[C@H](O)[C@H]1O	.	/
O=C1CC(=O)Nc2cc(S(=O)(=O)Nc3ccc(F)cc3)ccc2N1	.	.
N#CC1=C2N=C(N)c3ccccc3N2C2=C(C(=O)CCC2)C1c1ccccc1F (stereo not drawn)	.	17.9
Cc1ccc(C)c(N2CCN(c3c(-c4ccc(C)c(C)c4)c(=O)c3=O)CC2)c1	13	/
O=C1CN(Cc2ccccc2F)S(=O)(=O)c2ccccc2N1Cc1ccccc1	9.39	/
COC(=O)C1=C(C)Nc2[nH]c(=O)[nH]c(=O)c2C1c1ccc(Br)cc1 (stereo not drawn)	.	3.65
COc1ccc2c(c1)[C@@H]1C=CC[C@@H]1[C@H](c1ccc(C(=O)O)cc1)N2	14	.
CCc1nnc(OCC(=O)NCCCOC(C)C)c2cc3cc(F)ccc3n12	.	.
Cn1c(C(F)(F)F)nnc1S(=O)(=O)Cc1ccc(-c2csnn2)cc1	/	15.8
CCC(NS(=O)(=O)c1ccc2c(c1)N(C(C)=O)CCO2)c1cccs1 (stereo not drawn)	.	.
CCOC(=O)c1cc(-c2ccccc2)sc1NC(=O)CSc1nc2ccccc2s1	/	.
Nc1c(C(=O)NCc2ccco2)sc2nc(-c3ccncc3)ccc12	.	12.1
SMILES	TAR Tat displ	CDC25B CDK2 inh
CCCSc1ncc(Cl)c(C(=O)Nc2ccc(Br)cc2)n1	.	.
O=C(O)CCCc1cn(Cc2ccc(F)cc2)c2ccccc12	.	.
COC(=O)c1ccc2c(c1)C1C=CCC1C(c1cccc3ccccc13)N2 (stereo not drawn)	.	.
Cc1c(C(=O)O)c(O)cc2c1C(=O)c1c(O)c([C@H]3O[C@H](CO)[C@@H](O)[C@H](O)[C@H]3O)c(O)c(O)c1C2=O	8.54	/
O=c1c(O[C@@H]2OC([C@H](O)CO)[C@H](O)[C@H]2O)c(-c2ccc(O)c(O)c2)oc2cc(O)cc(O)c12 (stereo partly drawn)	27	/
O=C1CCN(c2cc(Nc3cccc(F)c3)c3c4c(onc24)-c2ccccc2C3=O)CC1	17	7.8
Cc1cc(C)c2c(C)c(C(=O)N(Cc3sccc3C)C3CCS(=O)(=O)C3)oc2c1 (stereo not drawn)	.	.
COc1cccc2c1NC(C(=O)O)C1CC=CC21 (stereo not drawn)	42	.
CCOc1ccc(S(=O)(=O)N(C(=O)c2ccco2)c2cc3sc(=O)oc3c3ccccc23)cc1	.	.
CC1CC(C)CN(c2cc(NCCO)c3c4c(onc24)-c2ccccc2C3=O)C1 (stereo not drawn)	.	.
N#CC1=C2N=C(N)c3ccccc3N2C2=C(C(=O)CCC2)C1c1ccc(Cl)cc1 (stereo not drawn)	.	.
O=C1c2ccccc2-c2onc3c(N4CCOCC4)cc(Nc4cccc(F)c4)c1c23	.	.
O=C1c2cccnc2C(=O)N1CCc1ccc(S(=O)(=O)N2CCC(Cc3ccccc3)CC2)cc1	.	/
C=CCS(=O)(=O)CC(=O)Nc1ccccc1	.	.
CC(C)Nc1cc(N2CCN(C(=O)c3ccco3)CC2)c2noc3c2c1C(=O)c1ccccc1-3	5.57	.
Cc1ccc(-n2nc3ccc(N)cc3n2)cc1Cl	.	.
O=C(O)c1ccc(Nc2cc(N3CCOCC3)c3noc4c3c2C(=O)c2ccccc2-4)cc1	32	11
O=C(NC(NC(=S)Nc1ccccc1Br)C(Cl)(Cl)Cl)c1ccccc1 (stereo not drawn)	/	.
COc1ccc(C2OC(c3cc(C4CC4)nc4ccccc34)=NN2C(C)=O)c(OC)c1 (stereo not drawn)	9.2	/
CCN(CCS(=O)(=O)N1CCNCC1)S(=O)(=O)c1cc(OC)ccc1OC	.	/
O=c1[nH]c(SCc2cccc3nsnc23)nc2ccccc12	/	.
O=C(CSC1=Nc2ccccc2C2=NC(Cc3c[nH]c4ccccc34)C(=O)N12)NC1CCCCC1 (stereo not drawn)	.	/
COc1cc(-c2coc3cc(OCc4ccccc4)c(OC)c(O)c3c2=O)cc(OCc2ccccc2)c1OC	26	/
COc1ccc(-c2oc3cc(O[C@H]4O[C@H](CO)[C@@H](O)[C@H](O)[C@H]4O)c(OC)c(O)c3c(=O)c2OC)cc1O	.	/
COc1ccc(Cc2nn3c(-c4cccc(Cl)c4)nnc3s2)cc1	.	.
SMILES	TAR Tat displ	CDC25B CDK2 inh
COC(=O)c1c(SCC(=O)Nc2ccc(F)cc2)[nH]c2ccc(Cl)cc2c1=O	16	/
CCc1ccc2ncc(S(=O)(=O)c3ccccc3)c(N3CCCC3)c2c1	.	9.11
Cc1ccc(-n2nnc(-c3nc(-c4ccccc4F)no3)c2N)cc1	.	/
Cc1ccc(S(=O)(=O)NCC(Sc2nnc3nc(C)cc(C)n23)c2ccccc2)cc1 (stereo not drawn)	.	.
CSc1nn(Cc2ccc(F)cc2)c(N)c1S(=O)(=O)c1ccccc1	.	/
O=C(CSc1nc2ncccc2[nH]1)N1CCCC1	.	/
N#CC1=C2SCN(c3ccccc3F)CN2C(=O)CC1c1cccc(F)c1 (stereo not drawn)	.	6.6
CC(Sc1nc2c(c(=O)[nH]1)CCCC2)C(=O)Nc1ccc(Br)cc1 (stereo not drawn)	13	.
Cc1ccc(CN(C(=O)COc2ccccc2)C2CCS(=O)(=O)C2)o1 (stereo not drawn)	.	.
O=c1[nH]c(=S)[nH]c2sc3c(c12)CCCC3	/	.
CCOC(=O)c1[nH]c(C)c(CN(CC2CCCO2)C(=O)c2cccs2)c1C (stereo not drawn)	.	/
O=c1[nH]c(-c2ccccc2O)nc2c1Cc1cc(Cl)ccc1O2	.	.
CC1CC(=O)Nc2cc(S(=O)(=O)Nc3ccc(C(C)C)cc3)ccc2S1 (stereo not drawn)	.	/
NNc1nc2ccccc2[nH]c1=S	/	5.5
Cc1cc(C)n(-c2nc3c(c(=O)n2CC(=O)Nc2cc(C)on2)CCC3)n1	.	/
Cc1cccc(C(=O)Nc2cnc3sccn3c2=O)c1	.	.
Cc1ccc2oc(C(=O)Nc3sc4c(c3C(=O)NCc3ccco3)CCC4)cc(=O)c2c1	.	.
COC(=O)c1cccc2c1NC(c1ccc(Br)cc1)C1CC=CC21 (stereo not drawn)	.	.
